CYP2C19 inh: blockers of cytochrome P450 2C19 activity – biochemical, luminescence, ADME assay, primary screen; inhibition, % at 5 µM; P33261; 96,000 tested, 21% active; CYP2C19 Supersomes, luciferin-H EGE luminescence, 30 min;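 active = CYP2C19 inhibition above a set limit at 5 µM in the primary screen, cut at about 50% in these data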;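 note: plate controls were negative control wells for no effect and 2.5 mM tranylcypromine positive control for full effect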
Measles CPE: compounds protecting cells from measles virus cytopathic effect, primary screen, measles RdRp inhibitor project, single point, MLSMR library, absorbance. 140,000 tested, 1.5% active. AID 841, 2007. protection (pct of control), % at 4 µM. Measles virus-infected cells, CPE protection; in the data active = protection mostly above about 24%, no sharp cut-off; inactive = mostly below about 26%
CYP2C19 act: human CYP2C19 activators, primary screen, biochemical, luminescence | recombinant CYP2C19, luciferin-H EGE luminescence; stronger effect = higher value; 0 = fully inhibited enzyme, 1 = untreated enzyme | activation factor at 5 µM | 96,000 tested, under 10 active;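 active = activation factor of at least 2 at 5 µM in the primary screen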;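 note: 0 = wells with 2.5 mM tranylcypromine and 1 = vehicle-only wells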
CYP2C9 activ: human CYP2C9 activators, primary screen, biochemical, luminescence; Cytochrome P450 2C9 (Homo sapiens), P11712; recombinant CYP2C9, luciferin-H conversion; stronger effect = higher value; factor 1 = untreated enzyme, 0 = blocked; activation factor at 5 µM; 96,000 tested, 1.4% active;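 active = activation factor of 2 or more for CYP2C9 at a 5 µM dose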;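 note: 0 = sulfaphenazole-blocked wells and 1 = vehicle-only wells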
Target sequence (P11712 whole entry, looked up): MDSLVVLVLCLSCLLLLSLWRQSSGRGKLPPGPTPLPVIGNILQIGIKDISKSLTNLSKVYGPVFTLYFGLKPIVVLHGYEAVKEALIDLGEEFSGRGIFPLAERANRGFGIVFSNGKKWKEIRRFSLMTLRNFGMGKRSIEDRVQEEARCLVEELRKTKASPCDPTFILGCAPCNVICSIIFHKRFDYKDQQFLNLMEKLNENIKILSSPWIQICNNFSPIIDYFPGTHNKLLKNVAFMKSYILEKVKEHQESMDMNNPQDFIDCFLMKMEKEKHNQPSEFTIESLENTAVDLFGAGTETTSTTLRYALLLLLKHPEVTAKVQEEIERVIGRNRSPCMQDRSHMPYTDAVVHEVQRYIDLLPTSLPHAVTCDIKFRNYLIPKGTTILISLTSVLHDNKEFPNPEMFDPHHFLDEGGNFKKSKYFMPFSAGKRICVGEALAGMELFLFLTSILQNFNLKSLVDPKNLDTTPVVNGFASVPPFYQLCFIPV
CYP2C9 inh: blockers of cytochrome P450 2C9 activity – biochemical, luminescence, ADME assay, primary screen | inhibition, % at 5 µM | AID 777, 2007 | P11712 | 96,000 tested, 20% active | CYP2C9 Supersomes, luciferin-H conversion;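 active = blocking of liver enzyme CYP2C9 beyond about 50% at 5 µM, limit read from the data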
* hit, by the source's call; · = no result shown. Most compounds without a hit are left out; they make up all but 22% or so of the library.

SMILES	CYP2C19 inh	Measles CPE	CYP2C19 act	CYP2C9 activ	CYP2C9 inh
CN(C)S(=O)(=O)c1ccc(NC(=O)c2ccc(Br)o2)cc1	54.2*	1.0	0.5	0.6	42.7
O=C(CSc1nnc(-c2ccco2)n1Cc1ccco1)NCc1cccs1	51.1*	18.4	0.5	0.4	57.0*
O=C(CNCC1CCCO1)N1CCCc2ccccc21 (configuration not stated)	-16.3	5.7	1.2	1.1	-13.6
CC(C)OC(=O)C1=C2SCC(=O)N2C(N)=C(C#N)C1	76.3*	30.9	0.2	0.9	5.5
O=C(NCc1cccnc1)c1sc2cc(Cl)ccc2c1Cl	78.9*	8.9	0.2	0.5	45.5
CC[C@H](C)[C@H](NC(=O)c1ccc(Cl)cc1)C(=O)OCC(=O)c1ccc2c(c1)NC(=O)CO2	45.9	8.9	0.5	0.4	55.7*
NNc1nc(NCc2ccccc2)nc(N2CCOCC2)n1	·	1.9	·	·	·
COc1ccc(C(=O)OCC(=O)NC(C)(C)C)cc1[N+](=O)[O-]	·	14.4	·	·	·
Cc1cccc(OCC(=O)NC(C)C(=O)N/N=C/c2c(OCc3ccccc3)ccc3ccccc23)c1 (configuration not stated)	48.7	2.5	0.5	0.1	89.1*
COc1ccc(N2CCN(CC(O)COc3ccc4c(c3)CCC4)CC2)cc1 (configuration not stated)	58.5*	2.2	0.4	1.2	-20.7
COC(=O)C1CCN(C(c2cc(OC)c(OC)c(OC)c2)c2sc3nc(C)nn3c2O)CC1 (configuration not stated)	19.2	34.3*	0.8	1	0.8
O=C(CSc1ncn[nH]1)OCN1C(=O)c2ccccc2C1=O	-9.9	9.2	1.1	1.2	-19.1
O=S(=O)(c1cccc(-c2nnc(SCc3ccc(Cl)cc3)o2)c1)N1CCCCC1	69.4*	12.0	0.3	0.1	87.3*
CSc1nc(N2CCN(CCO)CC2)c2sc3nc(-c4ccco4)c4c(c3c2n1)CCC4	-7.1	·	1.1	1.1	-5.3
OCCNc1ccc(Cl)cc1	19.2	23.2	0.8	0.9	7.2
CC(CCc1ccccc1)NC(=O)CSc1ccccc1 (configuration not stated)	·	15.2	·	·	·
CCSc1nnc(NC(=O)C(CC)Oc2ccccc2)s1 (configuration not stated)	33.9	18.9	0.7	0.2	79.6*
CCCCn1c(=O)n(CC(=O)Nc2ccc(C)c(Cl)c2)c(=O)c2c1ncn2Cc1ccco1	51.4*	5.5	0.5	0.4	61.8*
COc1ccccc1N1CCN(Cc2nc3ccsc3c(=O)[nH]2)CC1	9.7	22.7	0.9	0.9	11.0
CCCn1c(=O)c2ccccc2n2c(SCC(=O)c3ccc(CC)cc3)nnc12	6.1	12.8	0.9	0.8	22.3
COc1ccc(C2C(C#N)=C(N)Oc3n[nH]c(C)c32)cc1Cn1nc(C)c([N+](=O)[O-])c1C (configuration not stated)	56.1*	8.8	0.4	0.5	53.9*
Brc1ccc(-c2nnc3sc(CN4CCN(c5ccccc5)CC4)cn23)cc1	1.0	2.9	1	1	3.3
c1ccc(N2CCN(c3nnnn3-c3ccccc3)CC2)cc1	99.8*	7.4	0	0.1	93.2*
COC(=O)CN1C(=O)COc2ccc(Cl)cc21	·	8.3	·	·	·
COc1cc2c(C)nc3onc(-c4ccccc4)c3c2cc1OC	54.5*	14.1	0.5	0.2	77.4*
SMILES	CYP2C19 inh	Measles CPE	CYP2C19 act	CYP2C9 activ	CYP2C9 inh
CCN1CCN(c2oc(COc3ccc(-c4ccccc4)cc3)nc2C#N)CC1	93.2*	7.2	0.1	0.2	81.3*
CCSc1nnc(NC(=O)C(Cc2ccccc2)n2cccc2)s1 (configuration not stated)	-17.6	6.9	1.2	1.3	-30.0
O=C(Nc1cc(Cl)c(O)c(Cl)c1)C1CCCO1 (configuration not stated)	-11.8	6.2	1.1	1.1	-9.2
CSc1cccc(NC(=O)COc2cccc3ccccc23)c1	29.9	11.8	0.7	2.2*	-121.4
COc1ccc(OC)c(C(=O)CSc2nccc(-c3ccc(Br)cc3)n2)c1	10.8	23.7	0.9	0.2	79.4*
COc1cccc(-c2nnc3sc(-c4cccs4)nn23)c1	40.2	12.3	0.6	0.6	42.2
CCOC(=O)CS(=O)(=O)c1ccccc1	-8.4	6.7	1.1	1.1	-14.1
Cc1c(C(=O)Nc2ccc(N3CCOCC3)cc2)oc2ccccc12	-3.5	23.1	1	1.2	-15.1
CCN1C(=O)c2cccc3c(S(=O)(=O)Nc4ccncc4)ccc1c23	5.8	10.7	0.9	0.3	66.0*
COc1ccc(NS(=O)(=O)c2cc(NC(=O)c3ccco3)ccc2N2CCCCC2)cc1	·	1.4	·	·	·
CC1CN(S(=O)(=O)c2cccc(C(=O)NN3CCN(C)CC3)c2)CC(C)O1 (configuration not stated)	·	28.8	·	·	·
C=CCn1c(SCC(=O)NC(=O)NCCC)nnc1C1CCCCC1	58.2*	20.4	0.4	0.3	66.4*
CC(=O)C1=C(O)C(=O)N(c2cccc(C(=O)O)c2)C1c1ccccc1F (configuration not stated)	·	19.4	·	·	·
COc1ccc(C(=O)NCC(=O)OCC(=O)N2CC(C)CC(C)C2)cc1 (configuration not stated)	3.8	0.0	1	0.3	66.2*
CC1(C)Cc2ccccc2-c2nnc(-c3ccco3)n21	6.9	5.3	0.9	1.1	-15.0
Cc1csc2ncc(C(=O)Nc3ccc(C(F)(F)F)cc3)c(=O)n12	-9.5	5.5	1.1	1.1	-9.1
COc1ccc(S(=O)(=O)N2CCN(c3ccccn3)CC2)cc1OC	69.8*	2.5	0.3	0.6	36.6
CC(C)(C)c1ccc(C2(C)NC(=O)N(CC(=O)NCc3cccs3)C2=O)cc1 (configuration not stated)	·	20.8	·	·	·
Cc1ccc(Sc2ccc(C(=O)NC(C)C)cc2[N+](=O)[O-])cc1	-2.5	7.2	1	0.6	38.6
Cn1c(=O)c2c(nc(SCC(=O)N3CCc4ccccc4C3)n2C)n(C)c1=O	8.9	5.7	0.9	0.9	13.7
C=CCn1c(SCC(=O)Nc2ccc3c(c2)OCCO3)nnc1-c1ccco1	38.8	3.4	0.6	0.6	42.0
O=C(COC(=O)c1ccccc1OCc1ccc(Cl)cc1)NC1CC1	74.8*	4.7	0.3	0.4	62.0*
Cn1nc(C(=O)NCc2cccnc2)c2ccccc2c1=O	77.6*	6.5	0.2	0.4	59.6*
CN1C(=O)c2ccc(NC(=O)c3ccc(N4CCCCC4)c([N+](=O)[O-])c3)cc2C1=O	·	9.1	·	·	·
COC(=O)c1cn(CCOc2ccccc2)c2ccccc12	96.2*	1.2	0	0	97.2*

Screening results as filed in PubChem.
